Screen size: about 400,000 compounds; about 3,700 (0.93%) were called active. Roughly 3% stayed inconclusive and do not appear here. Calls follow the shape of the dose curve; as a rule, active = well fitted inhibition curve with a large enough effect; inconclusive = small, poorly fitted or top-dose-only effect, or another doubt; inactive = no such curve, though single readings can be large or run the other way. What follows is part of a selection rich in actives, with near analogues and random picks from the rest. Where a structure was tested more than once in an assay, its records may differ in their call.
molecular target: Vitamin D3 receptor (Homo sapiens) (UniProt P11473); experiment: Inhibitors of the vitamin D receptor (VDR): qHTS; details: VDR-SRC2-3 peptide fluorescence polarization, 2 h; max response, negative = inhibition: hits give low values
Summary of the method: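 Compounds are added to VDR with labelled SRC2-3 coactivator peptide and held 2 h at room temperature. Inhibition of the VDR–peptide interaction is then read as a change in fluorescence polarization.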
% is scaled to controls: 0 for no effect and ±100 for the full control effect; potency is read from the fitted curve at half-maximal effect.

Vitamin D3 receptor (Homo sapiens), sequence (P11473 whole entry, looked up): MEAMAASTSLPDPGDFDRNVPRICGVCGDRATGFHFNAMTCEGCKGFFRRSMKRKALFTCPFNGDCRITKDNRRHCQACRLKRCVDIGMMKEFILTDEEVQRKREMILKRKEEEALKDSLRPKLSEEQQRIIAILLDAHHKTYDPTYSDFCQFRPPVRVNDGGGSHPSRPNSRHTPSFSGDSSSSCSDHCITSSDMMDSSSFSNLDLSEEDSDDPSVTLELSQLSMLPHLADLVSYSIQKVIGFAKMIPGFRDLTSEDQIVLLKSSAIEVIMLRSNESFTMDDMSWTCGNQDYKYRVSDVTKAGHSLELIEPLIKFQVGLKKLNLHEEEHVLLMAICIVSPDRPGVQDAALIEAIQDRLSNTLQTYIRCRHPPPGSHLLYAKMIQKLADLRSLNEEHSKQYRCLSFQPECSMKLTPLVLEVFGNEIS

Max response, negative = inhibition, inactive:
COc1ccc2c(c1)C=C(C(=O)NCc1cc(Br)ccc1OC)CO2 8.92%
CO[C@@]12[C@@H](COC(N)=O)C3=C(C(=O)C(C)=C(N)C3=O)N1C[C@@H]1N[C@@H]12 1.74%
Oc1cc(O)c2c(c1)OC(c1ccc(O)c(O)c1)C(O)C2 (stereo not given) -19.6%
OC[C@@H]1O[C@H](n2cnc3c(SCc4ccccc4)ncnc32)[C@H](O)[C@H]1O -14.3%
CCCCC/C=C\C/C=C\CCCCCCCCCC(N)=O -2.13%
CC1CCN(C(=S)c2cccc(O)c2)CC1 -26.6%
COc1ccc(CCNC(=O)CCCn2c(=O)c3ccccc3n(Cc3ccc(C)cc3)c2=O)cc1OC -9.82%
O=C(c1cc(-c2ccc(O)cc2)on1)N1CCOCC1 4.52%
CN1CCN(C(=O)c2ccc(-c3ccc(Br)cc3)o2)CC1 -9.02%
COc1ccc(CCn2cc3c(c2-c2ccc(Br)cc2)c(=O)n(C)c(=O)n3C)cc1OC -7.8%
Cc1ccc(-n2c(SCC(=O)c3ccccc3)nc3c([nH]c4ccccc43)c2=O)cc1 23.5%
COc1cccc(-c2nnc3n(CCc4ccccc4)c(=O)c4ccccc4n23)c1O 17.6%
CCOc1ccc(N(Cc2ccccc2)C(=O)c2nc(SCC)ncc2Cl)cc1 3.07%
CC(=O)c1ccc(NS(=O)(=O)c2ccc(-c3cc(C)no3)s2)cc1 -0.0795%
COc1ccc(C(=O)c2oc3ccc(Br)cc3c2NC(C)=O)cc1 -3.63%
O=C(/C=C/c1cccc(F)c1)NC1CC1 0.0804%
FCOC(C(F)(F)F)C(F)(F)F 1.95%
CCN1C(=O)c2ccccc2S(=O)c2ccc(C(=O)NCc3ccc(F)cc3)cc21 (stereo not given) -17%
CCOC(=O)c1c(NC(=O)c2ccc(S(=O)(=O)N3CCCC(C)C3)cc2)sc2c1CCN(C(C)C)C2 (stereo not given) 21.6%
CNC(=O)c1csc(-c2ccccc2)n1 4.33%

Potency, active:
Oc1cc(O)c2c(c1)OC(c1ccc(O)c(O)c1)C(O)C2 (stereo not given) 35.5 µM
O=c1cc(CO)oc(C(Nc2cccc(C(F)(F)F)c2)c2ccccn2)c1O (stereo not given) 50.1 µM
COCCNC(=S)Nc1cc(S(=O)(=O)N2CCOCC2)ccc1N1CCCCC1 35.5 µM
COc1cc(/C=C2/C(=O)NN(c3cccc(Cl)c3)C2=O)cc(Br)c1O 22.4 µM
Cc1cc(C)cc(Oc2nc3c(C)cccn3c(=O)c2/C=C(\C#N)C(=O)NC2CCS(=O)(=O)C2)c1 (stereo not given) 20 µM

— PubChem BioAssay AID504847 (National Center for Advancing Translational Sciences (NCATS), 2011)
